14 molecules from PubChem BioAssay (NCI) can be followed below.

Among the test systems are SR leukemia; RPMI-8226 leukemia; OVCAR-8 ovarian; OVCAR-5 ovarian; OVCAR-4 ovarian; SK-OV-3 ovarian; IGROV1 ovarian; OVCAR-3 ovarian; HS 578T breast; NCI/ADR-RES ovarian.
Common to all, as to test: NCI-60 one-dose screen, 48 h (100 = growth as untreated, 0 = no growth, -100 = all killed)
Common to all, as to details: 10 µM

The panel holds about 83,000 compounds, 20% with a hit somewhere; the sample as a whole holds those more often.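 Activity criterion: percent growth below 10, measured after cells in 96-well plates were exposed to a single compound concentration for 48 hours.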 A number with no mark means an inactive call. Activity calls are given as the source filed them.

Turning to `CCCCCCCCCCCCCCCCn1cc[n+](C)c1`, the growth is 15.2% in the assay with SR leukemia; 15.8% in the assay with RPMI-8226 leukemia; -53.7% (active) with OVCAR-8 ovarian; -67.5% (active) with OVCAR-5 ovarian; -54.8% (active) in the assay with OVCAR-4 ovarian; -33.8% (active) in the assay on SK-OV-3 ovarian. Moreover, the growth in the assay on IGROV1 ovarian is -67.1% (active); with OVCAR-3 ovarian, -24.8% (active); in the assay with HS 578T breast, -48.4% (active); in the assay on NCI/ADR-RES ovarian it was 37.1%.

Turning to `COC(=O)CCCCCCCCC(C)c1ccc(C(C)=O)cc1` (stereo not given), the growth in the assay on SR leukemia was 94.2%; in the assay with RPMI-8226 leukemia, 121%; in the assay on OVCAR-8 ovarian it was 104%; with OVCAR-5 ovarian it was 98.4%; with OVCAR-4 ovarian it was 120%; in the assay on SK-OV-3 ovarian it was 102%. The growth with IGROV1 ovarian was 110%; in the assay on OVCAR-3 ovarian, 108%; with HS 578T breast it was 93.9%; in the assay on NCI/ADR-RES ovarian, 103%.

Consider `Cc1c(C(=O)N[C@H](CO)Cc2ccccc2)[nH]c2ccc(Cl)cc2c1=O`, for which the growth was 81.4% in the assay on SR leukemia; 92.3% in the assay on RPMI-8226 leukemia; 96.6% in the assay on OVCAR-8 ovarian; 112% in the assay with OVCAR-5 ovarian; 108% with OVCAR-4 ovarian; 99.8% in the assay with SK-OV-3 ovarian. Also, the growth in the assay with IGROV1 ovarian is 106%; with OVCAR-3 ovarian it was 111%; with HS 578T breast, 102%; in the assay on NCI/ADR-RES ovarian, 108%.

In the case of `Cc1ccc2c(c1)-c1cc(C)nn1-c1ccc(C#N)cc1O2`, the growth was 28% with SR leukemia; 54.3% in the assay with RPMI-8226 leukemia; 70.4% in the assay with OVCAR-8 ovarian; 94.1% in the assay with OVCAR-5 ovarian; 76.9% in the assay with OVCAR-4 ovarian; 53.3% with SK-OV-3 ovarian. Further, the growth in the assay with IGROV1 ovarian is 64.5%; in the assay on OVCAR-3 ovarian, 61.8%; in the assay with HS 578T breast, 56.4%; in the assay with NCI/ADR-RES ovarian it was 40.1%.

Regarding `CCOC(=O)CNC(=O)Nc1ccc(Oc2ccc(NC(=O)NCC(=O)OCC)cc2)cc1`, the growth with SR leukemia is 94.2%; in the assay with RPMI-8226 leukemia it was 99.9%; in the assay with OVCAR-8 ovarian, 98.4%; in the assay on OVCAR-5 ovarian it was 112%; with OVCAR-4 ovarian, 106%; in the assay with SK-OV-3 ovarian it was 104%. In addition, the growth with IGROV1 ovarian was 102%; in the assay with OVCAR-3 ovarian it was 107%; in the assay with HS 578T breast, 101%; in the assay with NCI/ADR-RES ovarian it was 101%.

As to `CS(=O)(=O)Nc1ccc(Nc2c3ccccc3nc3cc(Cl)ccc23)cc1`, the growth in the assay on SR leukemia is 7.92% (active); in the assay on RPMI-8226 leukemia, 41.3%; in the assay with OVCAR-8 ovarian, 25.5%; in the assay with OVCAR-5 ovarian, 63.1%; in the assay on OVCAR-4 ovarian, 56.7%; with SK-OV-3 ovarian, 42.6%. In addition, the growth with IGROV1 ovarian is 29.8%; with OVCAR-3 ovarian, 56.3%; in the assay with HS 578T breast, 81.8%; with NCI/ADR-RES ovarian, 44.8%.

In the case of `c1ccc(OCCC[P+](c2ccccc2)(c2ccccc2)c2ccccc2)cc1`, the growth with SR leukemia is -21.2% (active); in the assay with RPMI-8226 leukemia it was -27.6% (active); in the assay with OVCAR-8 ovarian, 7.15% (active); with OVCAR-5 ovarian, 29%; in the assay with OVCAR-4 ovarian it was 8.32% (active); with SK-OV-3 ovarian it was 19.6%. Further, the growth in the assay on IGROV1 ovarian is 10.5%; in the assay with OVCAR-3 ovarian, 7.59% (active); in the assay with HS 578T breast, 43.3%; in the assay on NCI/ADR-RES ovarian, 93.3%.

`CC(=O)Nc1nc(C)c(C(=O)N/N=C/c2cccn2C)s1`: the growth with SR leukemia was 107%; in the assay with RPMI-8226 leukemia, 110%; in the assay on OVCAR-8 ovarian it was 101%; in the assay with OVCAR-5 ovarian, 110%; in the assay with OVCAR-4 ovarian, 108%; in the assay on SK-OV-3 ovarian it was 141%. Moreover, the growth with IGROV1 ovarian was -1.21% (active); with OVCAR-3 ovarian, 105%; with HS 578T breast it was 72.5%; in the assay with NCI/ADR-RES ovarian, 96%.

On to `C(=C\c1nc2ccccc2s1)/c1ccc(N2CCOCC2)s1`, for which the growth in the assay on SR leukemia was 26.3%; with RPMI-8226 leukemia, 62.9%; in the assay on OVCAR-8 ovarian, 97.6%; in the assay with OVCAR-5 ovarian, 112%; in the assay with OVCAR-4 ovarian, 72.9%; with SK-OV-3 ovarian it was 98.7%. The growth was 100% in the assay on IGROV1 ovarian, 85.8% with OVCAR-3 ovarian, 112% in the assay on HS 578T breast and 69.9% with NCI/ADR-RES ovarian.

`C/C(=N/NC(=O)c1sc(=S)n(C)c1N)c1cc2cc(Cl)ccc2o1`: the growth in the assay with SR leukemia is 98.7%; in the assay on RPMI-8226 leukemia, 87.3%; in the assay on OVCAR-8 ovarian, 14.3%; with OVCAR-5 ovarian, 101%; in the assay on OVCAR-4 ovarian, 117%; with SK-OV-3 ovarian, 102%. The growth is 51.6% in the assay on IGROV1 ovarian, 110% in the assay with OVCAR-3 ovarian, 5.99% (active) in the assay with HS 578T breast and 104% with NCI/ADR-RES ovarian.

For the molecule `COc1ccc(-c2nc(SCC(=O)c3ccc(Br)cc3)[nH]c(=O)c2C#N)cc1`, the growth with SR leukemia is 94.5%; in the assay on RPMI-8226 leukemia, 104%; with OVCAR-8 ovarian it was 106%; with OVCAR-5 ovarian, 102%; in the assay with OVCAR-4 ovarian, 120%; with SK-OV-3 ovarian, 113%. In addition, the growth in the assay on IGROV1 ovarian was 112%; with OVCAR-3 ovarian, 99.3%; with HS 578T breast, 96.4%; with NCI/ADR-RES ovarian, 110%.

With `Cc1ccc(-c2cc(-c3cccc(Nc4ccnc5cc(Cl)ccc45)c3)nc3nc(N)[nH]c(=O)c23)cc1`, the growth with SR leukemia was 48.9%; with RPMI-8226 leukemia, 92.8%; in the assay with OVCAR-8 ovarian, 92.5%; in the assay on OVCAR-5 ovarian, 108%; with OVCAR-4 ovarian, 111%; in the assay with SK-OV-3 ovarian it was 111%. In addition, the growth in the assay on IGROV1 ovarian was 76.7%; in the assay with OVCAR-3 ovarian it was 92.7%; in the assay on HS 578T breast, 104%; in the assay on NCI/ADR-RES ovarian, 100%.

Regarding `Nc1c(C(=O)NC2CCCCC2)sc2nc3c(cc12)C(=O)CCC3`, the growth in the assay with SR leukemia is 78.7%; in the assay with RPMI-8226 leukemia, 100%; in the assay on OVCAR-8 ovarian, 101%; in the assay on OVCAR-5 ovarian, 114%; with OVCAR-4 ovarian, 105%; in the assay with SK-OV-3 ovarian, 120%. For the same molecule, the growth in the assay with IGROV1 ovarian is 116%; in the assay on OVCAR-3 ovarian, 112%; with HS 578T breast, 102%; in the assay on NCI/ADR-RES ovarian, 102%.

Take `CCOC(=O)c1c(C(F)(F)F)n([O-])c2ccc(OC)cc2[n+]1=O`: the growth is -13.3% (active) in the assay on SR leukemia; -34.8% (active) in the assay with RPMI-8226 leukemia; 23.8% in the assay with OVCAR-8 ovarian; 60.8% with OVCAR-5 ovarian; 30.5% with OVCAR-4 ovarian; 23.8% in the assay with SK-OV-3 ovarian. The growth in the assay on IGROV1 ovarian was 24.2%; in the assay on OVCAR-3 ovarian it was 32.9%; in the assay with HS 578T breast, 41.1%; in the assay on NCI/ADR-RES ovarian, 31.3%.
